ChEMBL document CHEMBL1961873, “Compounds: GSK PKIS; Assays: Nanosyn kinase panel” (2012)

Assays:
[1] = molecular target: High affinity nerve growth factor receptor (Homo sapiens) (UniProt P04629); conditions: at 1 µM;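 further: each value is the mean percent inhibition of TRKA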
[2] = molecular target: BDNF/NT-3 growth factors receptor (Homo sapiens) (UniProt Q16620); conditions: at 0.1 µM
[3] = molecular target: BDNF/NT-3 growth factors receptor (Homo sapiens) (UniProt Q16620); conditions: at 1 µM
[4] = molecular target: NT-3 growth factor receptor (Homo sapiens) (UniProt Q16288); conditions: at 0.1 µM
Chain of NT-3 growth factor receptor (Homo sapiens) (Q16288 32-839 limits assumed): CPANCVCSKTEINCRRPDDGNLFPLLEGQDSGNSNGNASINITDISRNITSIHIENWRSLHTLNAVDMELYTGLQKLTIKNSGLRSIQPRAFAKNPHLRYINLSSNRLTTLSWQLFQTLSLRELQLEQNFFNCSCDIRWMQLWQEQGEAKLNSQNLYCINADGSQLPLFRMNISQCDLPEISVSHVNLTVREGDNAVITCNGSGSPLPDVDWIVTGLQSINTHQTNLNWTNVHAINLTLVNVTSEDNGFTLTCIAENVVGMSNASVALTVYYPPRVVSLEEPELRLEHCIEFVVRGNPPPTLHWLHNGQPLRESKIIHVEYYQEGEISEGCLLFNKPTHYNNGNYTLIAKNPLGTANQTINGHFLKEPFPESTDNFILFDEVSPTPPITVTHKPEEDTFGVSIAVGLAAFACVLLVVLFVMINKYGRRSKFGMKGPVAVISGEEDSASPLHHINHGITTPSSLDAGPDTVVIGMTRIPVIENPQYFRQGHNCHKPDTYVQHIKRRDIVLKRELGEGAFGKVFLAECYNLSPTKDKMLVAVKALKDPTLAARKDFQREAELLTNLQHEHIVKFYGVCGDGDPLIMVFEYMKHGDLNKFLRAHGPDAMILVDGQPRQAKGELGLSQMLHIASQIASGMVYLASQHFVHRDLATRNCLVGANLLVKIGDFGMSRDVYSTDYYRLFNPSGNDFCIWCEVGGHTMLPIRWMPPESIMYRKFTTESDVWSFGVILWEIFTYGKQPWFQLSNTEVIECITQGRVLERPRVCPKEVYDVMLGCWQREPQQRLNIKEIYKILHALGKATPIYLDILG

[5] = molecular target: NT-3 growth factor receptor (Homo sapiens) (UniProt Q16288); conditions: at 1 µM
[6] = molecular target: T1, Tyrosine-protein kinase TXK (Homo sapiens) (UniProt P42681); conditions: at 0.1 µM
T1 sequence (whole entry): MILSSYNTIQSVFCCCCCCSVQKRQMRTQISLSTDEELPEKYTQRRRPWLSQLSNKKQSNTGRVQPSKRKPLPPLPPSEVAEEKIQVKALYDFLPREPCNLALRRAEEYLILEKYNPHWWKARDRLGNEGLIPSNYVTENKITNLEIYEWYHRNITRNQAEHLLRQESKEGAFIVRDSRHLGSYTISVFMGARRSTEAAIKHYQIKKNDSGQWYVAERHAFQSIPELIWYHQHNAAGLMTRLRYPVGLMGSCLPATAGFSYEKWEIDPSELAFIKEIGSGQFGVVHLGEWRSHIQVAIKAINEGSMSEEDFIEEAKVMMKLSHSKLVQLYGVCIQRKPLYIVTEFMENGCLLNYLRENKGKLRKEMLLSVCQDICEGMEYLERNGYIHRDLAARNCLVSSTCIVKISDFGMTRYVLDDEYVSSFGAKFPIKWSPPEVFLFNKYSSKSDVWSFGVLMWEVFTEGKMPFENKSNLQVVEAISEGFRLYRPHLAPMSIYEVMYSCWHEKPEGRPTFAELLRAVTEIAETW

[7] = molecular target: T1, Tyrosine-protein kinase TXK (Homo sapiens); conditions: at 1 µM
[8] = molecular target: Non-receptor tyrosine-protein kinase TYK2 (Homo sapiens) (UniProt P29597); conditions: at 0.1 µM;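 further: each value is a mean of the inhibition readings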
Chain of Non-receptor tyrosine-protein kinase TYK2 (Homo sapiens) (P29597 whole entry): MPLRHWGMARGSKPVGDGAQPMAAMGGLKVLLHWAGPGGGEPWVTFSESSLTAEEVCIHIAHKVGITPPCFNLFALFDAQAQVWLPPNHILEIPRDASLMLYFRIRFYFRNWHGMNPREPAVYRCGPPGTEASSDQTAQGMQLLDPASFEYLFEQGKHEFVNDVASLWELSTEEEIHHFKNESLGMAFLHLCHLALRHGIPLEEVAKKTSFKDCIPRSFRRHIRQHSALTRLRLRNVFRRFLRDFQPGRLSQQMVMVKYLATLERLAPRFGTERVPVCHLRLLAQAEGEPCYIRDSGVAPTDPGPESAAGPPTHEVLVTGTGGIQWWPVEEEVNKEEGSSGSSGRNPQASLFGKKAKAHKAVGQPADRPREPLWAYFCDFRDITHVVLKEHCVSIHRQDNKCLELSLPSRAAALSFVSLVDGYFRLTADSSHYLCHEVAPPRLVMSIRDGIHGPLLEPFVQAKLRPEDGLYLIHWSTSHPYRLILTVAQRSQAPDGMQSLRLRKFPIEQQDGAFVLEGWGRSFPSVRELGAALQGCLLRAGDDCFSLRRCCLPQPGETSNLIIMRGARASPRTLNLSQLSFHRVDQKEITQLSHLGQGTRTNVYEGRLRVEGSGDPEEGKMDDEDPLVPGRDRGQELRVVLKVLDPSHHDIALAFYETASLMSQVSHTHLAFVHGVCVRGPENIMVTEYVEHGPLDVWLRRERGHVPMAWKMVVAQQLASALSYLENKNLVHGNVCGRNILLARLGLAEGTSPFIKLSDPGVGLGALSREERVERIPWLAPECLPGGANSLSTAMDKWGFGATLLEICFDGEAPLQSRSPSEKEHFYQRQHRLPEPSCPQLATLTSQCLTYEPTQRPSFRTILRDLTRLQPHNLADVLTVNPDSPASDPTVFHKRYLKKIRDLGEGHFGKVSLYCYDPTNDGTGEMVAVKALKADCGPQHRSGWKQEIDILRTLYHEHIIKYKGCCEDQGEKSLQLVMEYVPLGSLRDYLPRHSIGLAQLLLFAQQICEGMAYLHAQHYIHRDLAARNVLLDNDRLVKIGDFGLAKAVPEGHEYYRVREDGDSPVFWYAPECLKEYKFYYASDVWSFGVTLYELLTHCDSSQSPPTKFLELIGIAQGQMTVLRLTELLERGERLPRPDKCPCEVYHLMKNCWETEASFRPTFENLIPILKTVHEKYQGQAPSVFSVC

[9] = molecular target: T2, Dual specificity protein kinase TTK (Homo sapiens) (UniProt P33981); conditions: at 1 µM;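 further: reported figures are mean TTK inhibition at 1 µM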
T2 sequence (whole entry): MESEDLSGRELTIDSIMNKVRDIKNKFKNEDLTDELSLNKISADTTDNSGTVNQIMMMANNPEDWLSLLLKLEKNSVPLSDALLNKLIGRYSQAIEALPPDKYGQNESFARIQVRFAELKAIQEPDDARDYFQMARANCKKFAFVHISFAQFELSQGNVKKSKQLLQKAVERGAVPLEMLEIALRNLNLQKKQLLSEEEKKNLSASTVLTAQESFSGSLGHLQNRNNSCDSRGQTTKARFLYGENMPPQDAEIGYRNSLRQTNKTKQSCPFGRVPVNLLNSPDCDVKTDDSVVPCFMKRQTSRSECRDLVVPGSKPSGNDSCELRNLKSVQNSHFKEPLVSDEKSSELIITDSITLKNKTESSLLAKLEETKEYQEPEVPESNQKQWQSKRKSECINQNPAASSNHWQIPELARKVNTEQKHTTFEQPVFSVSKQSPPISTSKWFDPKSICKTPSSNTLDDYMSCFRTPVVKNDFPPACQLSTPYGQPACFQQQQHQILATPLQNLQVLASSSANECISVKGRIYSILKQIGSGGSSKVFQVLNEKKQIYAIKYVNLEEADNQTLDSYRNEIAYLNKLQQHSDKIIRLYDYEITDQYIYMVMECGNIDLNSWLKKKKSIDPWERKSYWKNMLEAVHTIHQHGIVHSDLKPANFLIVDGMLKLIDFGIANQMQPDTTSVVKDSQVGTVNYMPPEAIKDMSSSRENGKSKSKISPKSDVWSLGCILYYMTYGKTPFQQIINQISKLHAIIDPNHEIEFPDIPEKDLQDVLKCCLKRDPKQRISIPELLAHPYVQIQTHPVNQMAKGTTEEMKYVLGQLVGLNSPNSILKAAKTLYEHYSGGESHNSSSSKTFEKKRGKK

[10] = molecular target: T3, Aurora kinase A (Homo sapiens) (UniProt O14965); conditions: at 0.1 µM
T3 sequence (whole entry): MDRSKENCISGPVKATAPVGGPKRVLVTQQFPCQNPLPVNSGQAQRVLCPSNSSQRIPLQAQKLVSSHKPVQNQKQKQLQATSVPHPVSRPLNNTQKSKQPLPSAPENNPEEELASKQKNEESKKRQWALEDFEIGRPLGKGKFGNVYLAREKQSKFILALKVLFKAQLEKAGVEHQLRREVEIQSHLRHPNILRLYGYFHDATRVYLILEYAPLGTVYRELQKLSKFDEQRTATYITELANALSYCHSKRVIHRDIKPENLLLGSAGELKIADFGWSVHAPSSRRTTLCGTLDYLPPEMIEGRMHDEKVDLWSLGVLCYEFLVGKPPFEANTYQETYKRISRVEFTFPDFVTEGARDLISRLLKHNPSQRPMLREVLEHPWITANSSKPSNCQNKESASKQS

[11] = molecular target: T3, Aurora kinase A (Homo sapiens); conditions: at 1 µM
[12] = molecular target: Aurora kinase B (Homo sapiens) (UniProt Q96GD4); conditions: at 0.1 µM
Chain of Aurora kinase B (Homo sapiens) (Q96GD4 whole entry): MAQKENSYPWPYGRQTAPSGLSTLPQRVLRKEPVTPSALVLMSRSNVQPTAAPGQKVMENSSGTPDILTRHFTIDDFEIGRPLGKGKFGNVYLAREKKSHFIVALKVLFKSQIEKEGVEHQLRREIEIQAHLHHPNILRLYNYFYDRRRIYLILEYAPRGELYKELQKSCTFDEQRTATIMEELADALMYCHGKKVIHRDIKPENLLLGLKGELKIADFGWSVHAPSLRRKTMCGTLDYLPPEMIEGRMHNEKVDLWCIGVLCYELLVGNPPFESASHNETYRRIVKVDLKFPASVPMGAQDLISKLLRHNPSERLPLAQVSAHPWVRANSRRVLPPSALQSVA

[13] = molecular target: Aurora kinase B (Homo sapiens) (UniProt Q96GD4); conditions: at 1 µM
[14] = molecular target: T4, Aurora kinase C (Homo sapiens) (UniProt Q9UQB9); conditions: at 0.1 µM
T4 sequence (whole entry): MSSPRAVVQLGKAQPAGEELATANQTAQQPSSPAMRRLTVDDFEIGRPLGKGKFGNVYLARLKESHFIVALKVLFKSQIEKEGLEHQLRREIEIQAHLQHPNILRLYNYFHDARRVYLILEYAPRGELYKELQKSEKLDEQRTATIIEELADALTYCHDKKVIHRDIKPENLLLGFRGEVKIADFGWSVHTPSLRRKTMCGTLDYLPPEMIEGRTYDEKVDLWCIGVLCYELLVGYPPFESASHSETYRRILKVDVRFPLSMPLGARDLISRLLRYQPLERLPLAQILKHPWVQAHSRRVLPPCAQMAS

[15] = molecular target: T4, Aurora kinase C (Homo sapiens); conditions: at 1 µM
[16] = molecular target: Serine/threonine-protein kinase 10 (Homo sapiens) (UniProt O94804); conditions: at 0.1 µM
Chain of Serine/threonine-protein kinase 10 (Homo sapiens) (O94804 whole entry, looked up): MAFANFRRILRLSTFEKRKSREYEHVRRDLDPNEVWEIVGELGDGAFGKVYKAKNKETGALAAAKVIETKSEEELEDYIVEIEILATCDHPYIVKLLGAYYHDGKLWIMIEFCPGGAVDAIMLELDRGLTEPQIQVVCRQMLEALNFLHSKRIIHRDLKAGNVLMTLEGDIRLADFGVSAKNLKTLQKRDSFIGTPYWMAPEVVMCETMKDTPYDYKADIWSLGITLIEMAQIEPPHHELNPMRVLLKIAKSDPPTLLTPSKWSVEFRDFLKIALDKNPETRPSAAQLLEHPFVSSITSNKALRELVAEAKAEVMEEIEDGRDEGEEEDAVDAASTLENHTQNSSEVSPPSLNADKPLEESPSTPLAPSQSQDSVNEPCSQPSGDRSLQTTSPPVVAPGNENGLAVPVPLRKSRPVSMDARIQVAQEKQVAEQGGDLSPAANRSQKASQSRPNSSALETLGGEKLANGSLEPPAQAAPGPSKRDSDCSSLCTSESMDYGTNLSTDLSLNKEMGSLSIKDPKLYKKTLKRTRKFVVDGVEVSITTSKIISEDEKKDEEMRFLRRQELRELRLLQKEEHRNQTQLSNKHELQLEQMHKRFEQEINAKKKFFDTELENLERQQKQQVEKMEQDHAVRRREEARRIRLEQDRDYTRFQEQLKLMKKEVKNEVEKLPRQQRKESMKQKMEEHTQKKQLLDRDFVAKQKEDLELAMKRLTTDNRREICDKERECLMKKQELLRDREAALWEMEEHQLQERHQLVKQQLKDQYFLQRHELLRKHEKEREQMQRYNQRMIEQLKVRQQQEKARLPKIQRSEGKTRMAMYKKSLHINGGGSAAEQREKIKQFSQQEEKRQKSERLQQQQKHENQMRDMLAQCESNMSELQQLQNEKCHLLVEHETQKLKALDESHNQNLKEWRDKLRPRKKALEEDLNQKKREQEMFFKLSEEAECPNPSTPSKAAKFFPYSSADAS

[17] = molecular target: Serine/threonine-protein kinase 10 (Homo sapiens) (UniProt O94804); conditions: at 1 µM
[18] = molecular target: T5, Mitogen-activated protein kinase kinase kinase kinase 2 (Homo sapiens) (UniProt Q12851); conditions: at 0.1 µM
T5 sequence (whole entry): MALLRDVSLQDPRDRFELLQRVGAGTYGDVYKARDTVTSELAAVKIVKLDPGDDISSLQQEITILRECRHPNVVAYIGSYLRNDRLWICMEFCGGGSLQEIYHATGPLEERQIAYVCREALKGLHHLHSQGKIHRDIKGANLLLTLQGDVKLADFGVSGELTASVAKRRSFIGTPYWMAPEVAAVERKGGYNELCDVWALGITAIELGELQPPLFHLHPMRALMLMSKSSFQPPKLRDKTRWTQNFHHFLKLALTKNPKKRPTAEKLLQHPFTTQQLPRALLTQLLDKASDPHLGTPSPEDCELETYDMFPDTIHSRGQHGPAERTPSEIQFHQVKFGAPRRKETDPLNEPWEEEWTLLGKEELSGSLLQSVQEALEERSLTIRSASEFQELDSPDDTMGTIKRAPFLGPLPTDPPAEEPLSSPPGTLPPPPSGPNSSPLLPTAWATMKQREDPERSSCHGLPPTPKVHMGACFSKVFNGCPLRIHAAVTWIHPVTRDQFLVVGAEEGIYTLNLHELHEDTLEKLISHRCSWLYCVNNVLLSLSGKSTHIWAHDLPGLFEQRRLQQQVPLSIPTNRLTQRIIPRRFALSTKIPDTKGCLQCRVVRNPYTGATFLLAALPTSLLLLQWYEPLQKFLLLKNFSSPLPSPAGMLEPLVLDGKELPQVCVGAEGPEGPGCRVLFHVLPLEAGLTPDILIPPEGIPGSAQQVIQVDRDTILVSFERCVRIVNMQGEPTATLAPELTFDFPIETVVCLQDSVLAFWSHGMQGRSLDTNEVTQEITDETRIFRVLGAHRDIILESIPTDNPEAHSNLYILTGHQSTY

[19] = molecular target: T5, Mitogen-activated protein kinase kinase kinase kinase 2 (Homo sapiens); conditions: at 1 µM
[20] = molecular target: Mitogen-activated protein kinase kinase kinase kinase 4 (Homo sapiens) (UniProt O95819); conditions: at 0.1 µM

Chain of BDNF/NT-3 growth factors receptor (Homo sapiens) (Q16620 32-822 limits assumed): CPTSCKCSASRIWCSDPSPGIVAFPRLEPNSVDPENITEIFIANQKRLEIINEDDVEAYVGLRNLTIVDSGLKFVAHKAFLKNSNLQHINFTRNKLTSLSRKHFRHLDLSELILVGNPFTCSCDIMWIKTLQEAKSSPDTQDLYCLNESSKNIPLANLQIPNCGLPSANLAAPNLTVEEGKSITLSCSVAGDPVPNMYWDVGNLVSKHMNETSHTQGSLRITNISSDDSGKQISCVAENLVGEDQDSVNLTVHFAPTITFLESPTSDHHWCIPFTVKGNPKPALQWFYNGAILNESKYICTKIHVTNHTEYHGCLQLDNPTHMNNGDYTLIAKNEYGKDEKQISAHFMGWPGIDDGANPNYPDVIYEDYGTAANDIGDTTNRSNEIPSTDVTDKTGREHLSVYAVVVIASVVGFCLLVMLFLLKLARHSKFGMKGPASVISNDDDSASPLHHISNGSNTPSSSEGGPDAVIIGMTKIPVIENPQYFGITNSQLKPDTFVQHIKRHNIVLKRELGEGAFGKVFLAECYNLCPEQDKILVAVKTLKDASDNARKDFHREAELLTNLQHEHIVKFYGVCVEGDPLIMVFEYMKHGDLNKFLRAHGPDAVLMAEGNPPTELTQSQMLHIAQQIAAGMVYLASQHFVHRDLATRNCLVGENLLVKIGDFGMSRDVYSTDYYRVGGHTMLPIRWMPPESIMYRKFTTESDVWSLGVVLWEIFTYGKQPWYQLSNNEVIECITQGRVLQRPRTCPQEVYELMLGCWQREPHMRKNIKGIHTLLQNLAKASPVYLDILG
Chain of High affinity nerve growth factor receptor (Homo sapiens) (P04629 33-796 limits assumed): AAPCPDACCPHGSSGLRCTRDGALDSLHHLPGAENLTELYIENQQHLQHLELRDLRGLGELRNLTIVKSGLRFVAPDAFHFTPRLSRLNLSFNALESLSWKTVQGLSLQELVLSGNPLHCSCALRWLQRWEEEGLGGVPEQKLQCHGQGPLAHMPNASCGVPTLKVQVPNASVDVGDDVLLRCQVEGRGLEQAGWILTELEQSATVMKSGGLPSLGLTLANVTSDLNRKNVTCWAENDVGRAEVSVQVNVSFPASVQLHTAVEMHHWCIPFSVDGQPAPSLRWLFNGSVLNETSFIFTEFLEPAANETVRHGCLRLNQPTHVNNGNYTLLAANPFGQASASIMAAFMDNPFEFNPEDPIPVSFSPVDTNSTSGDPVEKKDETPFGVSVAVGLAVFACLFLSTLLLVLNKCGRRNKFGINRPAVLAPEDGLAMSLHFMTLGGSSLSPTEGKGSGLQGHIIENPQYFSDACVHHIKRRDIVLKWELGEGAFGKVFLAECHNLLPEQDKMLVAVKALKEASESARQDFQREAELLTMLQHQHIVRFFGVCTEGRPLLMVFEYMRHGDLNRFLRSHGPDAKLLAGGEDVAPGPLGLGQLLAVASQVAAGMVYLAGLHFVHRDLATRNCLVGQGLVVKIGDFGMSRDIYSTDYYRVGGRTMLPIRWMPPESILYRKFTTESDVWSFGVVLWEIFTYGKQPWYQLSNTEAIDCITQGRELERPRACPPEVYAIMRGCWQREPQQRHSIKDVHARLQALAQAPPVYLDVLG

Row | SMILES | inhibition [1] [%] | inhibition [2] [%] | inhibition [3] [%] | inhibition [4] [%] | inhibition [5] [%] | inhibition [6] [%] | inhibition [7] [%] | inhibition [8] [%] | inhibition [9] [%] | inhibition [10] [%] | inhibition [11] [%] | inhibition [12] [%] | inhibition [13] [%] | inhibition [14] [%] | inhibition [15] [%] | inhibition [16] [%] | inhibition [17] [%] | inhibition [18] [%] | inhibition [19] [%] | inhibition [20] [%]
1 | O=C1Nc2ccccc2/C1=C/Nc1ccc(-n2cncn2)cc1 | 44.2 | 11.7 | 56.5 | 12.5 | 58.4 | 3.04 | 5.07 | -4.51 | 47.9 | 4.13 | 36.3 | 6.72 | 27.7 | 3.93 | 44.8 | 4.16 | 12.6 | 2.9 | 12.6 | 18.5
2 | Fc1ccc(-c2ncn(C3CCNCC3)c2-c2ccnc(Oc3ccc(F)c(F)c3)n2)cc1 | 3.11 | 3.23 | 3.93 | 2.87 | 4.23 | -5.36 | 0.03 | -3.58 | 14 | -0.65 | -0.3 | -1.34 | 1.81 | -2.62 | 4.92 | 4.63 | 8.33 | 1.35 | 3.76 | 9.16
3 | COc1ccc2cc(-c3c(-c4ccncc4)nc(-c4ccc([S+](C)[O-])cc4C)n3C)ccc2c1 (stereo not given) | -0.68 | -0.26 | -0.8 | -0.79 | 1.56 | 0.29 | 1.25 | -1.86 | 1.61 | -0.61 | 4.24 | 2.96 | 6.06 | -0.11 | 2.95 | 52.4 | 97.3 | -0.16 | 0.1 | 1.21
4 | COc1cc2ncn(-c3cc(OCc4cccs4)c(C(N)=O)s3)c2cc1OC | 8.7 | 3.23 | 16.9 | 6.48 | 27.2 | 0.76 | 5.11 | -2.34 | 7.37 | -6.64 | 13.4 | 2.98 | 20 | -0.54 | 10.1 | 75.9 | 93.5 | 10.8 | 36 | 18.7
5 | CS(=O)(=O)CCNCc1cc(-c2cc3c(Nc4ccc(OCc5cccc(F)c5)c(Cl)c4)ncnc3s2)cs1 | 7.01 | 3.47 | 5.03 | 5.13 | 3.52 | 7.43 | 6.57 | -4.26 | 9.22 | 4.18 | 4.87 | 5.13 | 9.34 | 3.65 | 8.71 | 9.33 | 12.9 | 0.39 | 3.81 | 4.31
6 | NC(=O)Cc1ccccc1Oc1nccc(-c2c(-c3ccc(F)cc3)ncn2C2CCNCC2)n1 | 1.31 | 0.02 | 0.58 | 0.22 | 0.96 | 3.01 | 4.27 | -1.14 | 7.71 | 1.9 | 0.49 | 2.8 | 1.02 | -0.43 | 8.16 | 3.78 | 5.45 | 0.65 | 3.36 | 5.19
7 | Cc1ccc(NC(=O)c2ccoc2)cc1-c1ccc(C(=O)NCC2CC2)cc1 | 1.15 | 2.58 | 1.82 | 2.37 | 0.07 | -0.38 | 2.18 | -3.59 | 4.41 | 2.28 | 2.57 | 1.19 | 4.85 | 1.82 | 1 | 2.73 | 5.18 | -0.94 | 0.39 | 0.77
